Measurements from PubChem BioAssay AID1159580 (chemical genetic matrix, 2015).
“And” between values parts separate entries of the source, which are not always exact repeats. Identical values can stand only once. The whole screen tested about 5,500 compounds, of which about 2,000 (36%) were called active. Another 18% or so got no clear call; they are omitted. Rule as the data show it: active = normalized growth mostly below about 0.91 (no sharp cut-off); inconclusive = no clear call, values can overlap the other calls; inactive = mostly above about 0.92. Some of the results follow.

Assay: chemical genetic growth profiling, strain panel (AID 1159580);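 also: tested at 20 µM; growth read once vehicle control cultures reached saturation at 30 °C; 1 = growth at the plate median or of vehicle wells; lower values mean less growth of the strain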
Settings: growth OD

Measured: normalized growth

Cn1cnc2c1c(=O)[nH]c(=O)n2C
inactive: S. cerevisiae deletion strains, locus YJR075W, strain HOC1, hits give low values 1.03 | S. cerevisiae deletion strains, locus YKL009W, strain mrt4, hits give low values 0.989 | S. cerevisiae deletion strains, locus YKL068W, hits give low values 1.01 | S. cerevisiae deletion strains, locus YKL085W, strain MDH1 (second series), hits give low values 1.01 | S. cerevisiae deletion strains, locus YKL085W, strain MDH1, hits give low values 1.01 | S. cerevisiae deletion strains, locus YKL160W, strain elf1, hits give low values 0.995 | S. cerevisiae deletion strains, locus YKL190W, strain CNB1, hits give low values 1.01 | S. cerevisiae deletion strains, locus YKR001C, strain vps1, hits give low values 1 | S. cerevisiae deletion strains, locus YKR026C, strain gcn3, hits give low values 0.961 | S. cerevisiae deletion strains, locus YKR091W, strain srl3, hits give low values 0.964 | S. cerevisiae deletion strains, locus YLL001W, strain dnm1, hits give low values 0.994 | S. cerevisiae deletion strains, locus YLL026W, hits give low values 0.996 | S. cerevisiae deletion strains, locus YLL041C, strain sdh2, hits give low values 1.01 | S. cerevisiae deletion strains, locus YLR027C, strain aat2, hits give low values 0.987 | S. cerevisiae deletion strains, locus YLR039C, strain RIC1, hits give low values 1.02 | S. cerevisiae deletion strains, locus YLR058C, strain SHM2, hits give low values 1.01 | S. cerevisiae deletion strains, locus YLR102C, strain apc9, hits give low values 1.01 | S. cerevisiae deletion strains, locus YLR113W, strain HOG1, hits give low values 0.973 | S. cerevisiae deletion strains, locus YLR221C, strain rsa3, hits give low values 0.976 | S. cerevisiae deletion strains, locus YLR258W, strain gsy2, hits give low values 1 | S. cerevisiae deletion strains, locus YLR262C, strain YPT6 (second series), hits give low values 0.978 | S. cerevisiae deletion strains, locus YLR262C, strain YPT6, hits give low values 1.04 | S. cerevisiae deletion strains, locus YLR268W, strain sec22, hits give low values 1.04 | S. cerevisiae deletion strains, locus YLR320W, strain mms22, hits give low values 1 | S. cerevisiae deletion strains, locus YLR330W, strain CHS5, hits give low values 1.01 | S. cerevisiae deletion strains, locus YLR342W, strain FKS1 (second series), hits give low values 1.01 | S. cerevisiae deletion strains, locus YLR342W, strain FKS1, hits give low values 0.978 | S. cerevisiae deletion strains, locus YLR357W, strain rsc2, hits give low values 1 | S. cerevisiae deletion strains, locus YLR370C, strain arc18, hits give low values 0.97 | S. cerevisiae deletion strains, locus YLR371W, strain rom2, hits give low values 1.03 | S. cerevisiae deletion strains, locus YLR384C, strain iki3, hits give low values 0.994 | S. cerevisiae deletion strains, locus YLR418C, strain cdc73, hits give low values 0.99 | S. cerevisiae deletion strains, locus YML016C, strain PPZ1, hits give low values 1.01 | S. cerevisiae deletion strains, locus YML032C, strain rad52, hits give low values 1.03 | S. cerevisiae deletion strains, locus YML120C, strain ndi1, hits give low values 0.959 | S. cerevisiae deletion strains, locus YML124C, strain tub3, hits give low values 1.01 | S. cerevisiae deletion strains, locus YMR058W, strain fet3, hits give low values 0.97 | S. cerevisiae deletion strains, locus YMR078C, strain ctf18, hits give low values 1.01 | S. cerevisiae deletion strains, locus YMR125W, strain sto1, hits give low values 0.978 | S. cerevisiae deletion strains, locus YMR129W, hits give low values 0.979 | S. cerevisiae deletion strains, locus YMR205C, strain PFK2, hits give low values 0.979 | S. cerevisiae deletion strains, locus YMR223W, strain ubp8, hits give low values 1 | S. cerevisiae deletion strains, locus YMR231W, strain pep5, hits give low values 1 | S. cerevisiae deletion strains, locus YMR263W, strain SAP30, hits give low values 1.01 and 0.995 | S. cerevisiae deletion strains, locus YMR307W, strain GAS1, hits give low values 0.981 and 0.999 | S. cerevisiae deletion strains, locus YNL067W, strain RPL9B, hits give low values 1.02 | S. cerevisiae deletion strains, locus YNL071W, strain lat1, hits give low values 0.983 | S. cerevisiae deletion strains, locus YNL128W, strain TEP1, hits give low values 1.02 and 1.01 | S. cerevisiae deletion strains, locus YNL153C, strain GIM3, hits give low values 1.01 | S. cerevisiae deletion strains, locus YNL175C, strain NOP13, hits give low values 0.995 | S. cerevisiae deletion strains, locus YNL183C, strain NPR1, hits give low values 0.948 | S. cerevisiae deletion strains, locus YNL197C, strain WHI3, hits give low values 1.02 | S. cerevisiae deletion strains, locus YNL209W, strain ssb2, hits give low values 0.986 | S. cerevisiae deletion strains, locus YNL224C, strain SQS1, hits give low values 1.01 | S. cerevisiae deletion strains, locus YNL233W, strain BNI4, hits give low values 1.01 | S. cerevisiae deletion strains, locus YNL248C, strain rpa49, hits give low values 0.978 | S. cerevisiae deletion strains, locus YNL250W, strain rad50, hits give low values 1.02 | S. cerevisiae deletion strains, locus YNL271C, strain bni1, hits give low values 1.01 | S. cerevisiae deletion strains, locus YNL298W, strain CLA4, hits give low values 1 | S. cerevisiae deletion strains, locus YNL307C, strain MCK1, hits give low values 1 | S. cerevisiae deletion strains, locus YNL322C, strain KRE1 (second series), hits give low values 0.953 | S. cerevisiae deletion strains, locus YNL322C, strain KRE1, hits give low values 1.01 and 1.02 | S. cerevisiae deletion strains, locus YNR049C, strain mso1, hits give low values 0.993 | S. cerevisiae deletion strains, locus YNR052C, strain pop2, hits give low values 1.01 | S. cerevisiae deletion strains, locus YOL006C, strain TOP1, hits give low values 1.06 | S. cerevisiae deletion strains, locus YOL012C, strain htz1 0.781 | S. cerevisiae deletion strains, locus YOL147C, strain pex11, hits give low values 1.01 | S. cerevisiae deletion strains, locus YOR001W, strain rrp6, hits give low values 0.986 | S. cerevisiae deletion strains, locus YOR061W, strain CKA2, hits give low values 1.01 | S. cerevisiae deletion strains, locus YOR069W, strain VPS5, hits give low values 1.01 | S. cerevisiae deletion strains, locus YOR070C, strain gyp1, hits give low values 1 | S. cerevisiae deletion strains, locus YOR080W, strain dia2, hits give low values 0.972 | S. cerevisiae deletion strains, locus YOR083W, strain WHI5 (second series), hits give low values 1 | S. cerevisiae deletion strains, locus YOR083W, strain WHI5, hits give low values 0.979 | S. cerevisiae deletion strains, locus YOR106W, strain vam3, hits give low values 0.977 | S. cerevisiae deletion strains, locus YOR136W, strain idh2, hits give low values 1.01 | S. cerevisiae deletion strains, locus YOR144C, strain elg1, hits give low values 1.01 | S. cerevisiae deletion strains, locus YOR184W, strain ser1, hits give low values 1.01 | S. cerevisiae deletion strains, locus YOR231W, strain MKK1, hits give low values 0.976 | S. cerevisiae deletion strains, locus YOR265W, strain rbl2, hits give low values 0.997 | S. cerevisiae deletion strains, locus YOR270C, strain vph1, hits give low values 0.986 | S. cerevisiae deletion strains, locus YOR290C, strain snf2, hits give low values 0.994 | S. cerevisiae deletion strains, locus YOR316C, strain cot1, hits give low values 1.01 | S. cerevisiae deletion strains, locus YPL051W, strain arl3, hits give low values 1 | S. cerevisiae deletion strains, locus YPL055C, strain LGE1, hits give low values 1.01 and 1.03 | S. cerevisiae deletion strains, locus YPL078C, strain atp4, hits give low values 0.979 | S. cerevisiae deletion strains, locus YPL106C, strain sse1, hits give low values 0.954 | S. cerevisiae deletion strains, locus YPL240C, strain hsp82, hits give low values 0.989 | S. cerevisiae deletion strains, locus YPL241C, strain CIN2, hits give low values 1.01 | S. cerevisiae deletion strains, locus YPL256C, strain CLN2, hits give low values 0.932 | S. cerevisiae deletion strains, locus YPR119W, strain clb2, hits give low values 1.02 | S. cerevisiae deletion strains, locus YPR141C, strain kar3, hits give low values 1.01 | S. cerevisiae deletion strains, locus YPR163C, strain tif3, hits give low values 1.01 | S. cerevisiae deletion strains, locus YPR167C, strain met16, hits give low values 1.01 | S. cerevisiae deletion strains, strain wtn01, hits give low values 1.01 | S. cerevisiae strains, strain wild type, hits give low values 1.01
